Compound activity: PubChem, Johns Hopkins Ion Channel Center
Shown are actives, neighbours in structure and some others; about 2.4% of the full set was active somewhere.
CHT block: human CHT choline transport inhibition; B-score at 10 µM; AID 488975; hit rate 0.86% among 310,000; CHT-expressing cells, membrane potential dye, choline response; stronger effect = lower value; Q9GZV3;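 active = B-score over 3 SD under the library average, and starting fluorescence ratio not unusually high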;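 also: choline stimulus applied at its EC90 after an EC20 pre-addition; B-score computed on integrated fluorescence ratio after choline addition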
ANO1 activ: activators or potentiators of mouse TMEM16A chloride channel | Q8BHY3 | HEK293 TMEM16A/YFP-H148Q/I152L, iodide quench fluorescence; stronger effect = lower value | B-score at 10 µM | hit rate 0.3% among 340,000;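 active = fluorescence-ratio B-score plate-corrected deviation score at least 3 library SD below zero, with starting fluorescence score within 5 deviations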;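 also: channel opened by trigger with iodide after compound preincubation; score built on the fluorescence ratio of max minus min over baseline; more negative score means more quench and so TMEM16A activation or potentiation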
TMEM16A inh: blocks the mouse calcium-activated chloride channel TMEM16A. Q8BHY3. HEK293 TMEM16A/YFP iodide influx fluorescence, ionomycin. normalized B-score (activity score, 25-100; higher = stronger inhibition) at 10 µM. hit rate 1.2% among 310,000. AID 588511;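 active = ratio plate-corrected score three or more library SD toward inhibition, starting fluorescence score within five deviations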;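 also: score derived from kinetic fluorescence span divided by baseline fluorescence per well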
CHT allo act: allosteric activators of human choline transporter CHT. hit rate 0.49% among 310,000. CHT-expressing cells, membrane potential dye, choline EC20; stronger effect = higher value; LV-AA mutant CHT in HEK293 cells. Q9GZV3. B-score at 10 µM;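 active = initial fluorescence not abnormally high and integrated response B-score, plate-corrected, over 3 SD above library mean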
CHT activ conf: confirmation of human choline transporter (CHT) activators; AID 504833; hit rate 91% among 2,500; CHT-expressing cells, membrane potential dye fluorescence (FDSS); % of choline EC20–EC90 response window; HEK293 expressing CHT LV-AA mutant; choline added at its EC20; shares compounds with CHT allo act; activation, % at 10 µM;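 active = primary screen active, with duplicate mean activation above negative control mean plus 3 SD, cut at about 11% in these data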
HEK293 MP dye: counter-screen for CHT activators: effect in parental HEK293 cells; shares compounds with CHT allo act; membrane potential dye fluorescence (FDSS); measured after EC20 choline addition; ratio readout change at 10 µM, hits read low; hit rate 62% among 2,500; AID 623908;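 active = duplicate-averaged ratio beyond 3 SD from buffer wells, up or down, though filed actives are nearly all decreases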
The depositor's hits bear a star; ! = not active in a repeat.

For CCOC(=O)Cc1csc(NC(=S)NC(=O)c2ccc([N+](=O)[O-])cc2)n1 the results were CHT block inactive, ANO1 activ inactive, TMEM16A inh inactive and CHT allo act inactive.
Cc1ccc(/C(O)=C2\C(=O)C(=O)N(C)C2c2cccc([N+](=O)[O-])c2)cc1 (configuration not stated) was read as CHT block inactive, ANO1 activ inactive, TMEM16A inh inactive and CHT allo act inactive.
For Cc1cc(C)c2cc3c(ccn3C3OC[C@H](O)[C@H](O)[C@H]3O)cc2n1 (some centres not stated) the results were CHT block inactive, ANO1 activ inactive, TMEM16A inh inactive, CHT allo act inactive, CHT activ conf 62* and HEK293 MP dye -46*.
For O=C(NCCC(=O)N1CCN(S(=O)(=O)c2ccccc2F)CC1)Nc1ccccc1 the results were ANO1 activ inactive.
`CCOP(=O)(OCC)C(NCc1ccccc1)c1ccc(Br)cc1` (configuration not stated) gave CHT block inactive, ANO1 activ inactive, TMEM16A inh inactive, CHT allo act inactive, CHT activ conf 29* and HEK293 MP dye inactive.
Screening CCOc1cc(-c2sc(Nc3ccc(CC)cc3)n[n+]2-c2ccccc2)ccc1OC returned CHT block inactive, ANO1 activ inactive, TMEM16A inh inactive, CHT allo act inactive, CHT activ conf 42* and HEK293 MP dye inactive.
For Cc1nn(-c2ccccc2)nc1CNC(=O)CC(C)(C)C the results were CHT block inactive, ANO1 activ inactive, TMEM16A inh inactive and CHT allo act inactive.
For O=C(c1nc(-c2ccccc2)n(-c2ccccc2)n1)N1CCN(S(=O)(=O)c2ccccc2)CC1 the results were CHT block inactive, ANO1 activ inactive, TMEM16A inh inactive and CHT allo act inactive.
For CCNC(=O)/C(C#N)=C/c1c(N2CCN(C)CC2)nc2c(C)cccn2c1=O the results were CHT block inactive, ANO1 activ inactive, TMEM16A inh inactive, CHT allo act 6.3*, CHT activ conf 49* and HEK293 MP dye -53*.
`CC1CCCN(c2ccc([N+](=O)[O-])cc2C(=O)c2ccccc2)C1` (configuration not stated) gave CHT block inactive, ANO1 activ inactive, TMEM16A inh inactive, CHT allo act 7.6*, CHT activ conf 27* and HEK293 MP dye inactive.
For CCN1C(=O)C2(Nc3ccccc3-c3nc4ccccc4n32)c2cc(OC)ccc21 (configuration not stated) the results were CHT block inactive, ANO1 activ inactive, TMEM16A inh inactive and CHT allo act inactive.
Cc1occc1C(=O)NNC(=O)COc1ccc(Br)cc1Br was read as CHT block inactive, ANO1 activ inactive, TMEM16A inh inactive and CHT allo act inactive.
Screening C=CC[n+]1c(-c2ccc(Cl)cc2Cl)csc1Nc1ccc(NC(C)=O)cc1 returned CHT block inactive, ANO1 activ inactive, TMEM16A inh inactive, CHT allo act 14*, CHT activ conf 0 and HEK293 MP dye inactive.
For CCOC(=O)c1c(CN2CCOCC2)n(C)c2cc(Br)c(O)c(CN(C)C)c12 the results were CHT block inactive, ANO1 activ inactive, TMEM16A inh inactive, CHT allo act 7.4*!, CHT activ conf 45* and HEK293 MP dye -33*.
Screening COc1ccc(NC(=S)N2CCN(CCN3C(=O)c4cccc5cccc(c45)C3=O)CC2)cc1 returned CHT block inactive, ANO1 activ inactive, TMEM16A inh inactive and CHT allo act inactive.
`O=C(O)CN1CCN(c2ncc(C(F)(F)F)cc2Cl)CC1` gave CHT block inactive, ANO1 activ inactive, TMEM16A inh inactive and CHT allo act inactive.
Screening Cc1ccc2nc(N3CCN(c4ccccc4)CC3)c(C=O)c(=O)n2c1 returned CHT block inactive, ANO1 activ inactive, TMEM16A inh inactive and CHT allo act inactive.
COC(=O)c1sc(NC(=O)C(C)c2ccccc2)nc1C (configuration not stated) was read as CHT block inactive, ANO1 activ inactive, TMEM16A inh inactive, CHT allo act 6.7*, CHT activ conf 30* and HEK293 MP dye inactive.
Cc1[nH]c(C)c(S(=O)(=O)Nc2ccc(OC(F)(F)F)cc2)c1C(=O)N1CCCCC1 was read as CHT block inactive, ANO1 activ inactive, TMEM16A inh inactive and CHT allo act inactive.
